{
  "source": "paper PMC12136788",
  "binders": {"B1": {"name": "ENSG00000150403:stop:overlap|stop_codon|ENSG00000150403|stop_codon|NA|stop_codon (ssRNA)", "RNA": "GGGAGUUCUACAGUCCGACGAUCUGUCCAGGUUCCUCAUGGGCAGUGCUCGGGGUGACAAAGAAGGCAACAGAACAGCCCUCUAGCAGAGCGUCAGUGCAGUCGUGUUAUCCCGGCUUUUACAGAAUAUUCUUGUCCUAUUUUCAACAGAGGAUUGAGCAUCA"}, "B2": {"name": "chr1:37566712:37566813:+|3pUTR|ENSG00000163879|unk|FALSE|unique (ssRNA)", "RNA": "GGGAGUUCUACAGUCCGACGAUCGCUUUAUUUCCCUAGCACUGGUGAAGGGCUUCAACUGUCAAACCUCAGAACAAAUGCAUUAGGGCCUUAGAAAUGUCAAUGGGGCAGGAAGAAAACACAAUUUCUAACUGCCUGUUUUUGCAACAGAGGAUUGAGCAUCA"}, "B3": {"name": "chr16:16142165:16142266:+|3pUTR|ENSG00000103222|msi1|total|mutant (ssRNA)", "RNA": "GGGAGUUCUACAGUCCGACGAUCAUUGAUGUGGGGUAAAUAUUAAGGAGAUGGCCUCAUGGGAAUUUGACCUUGACCCGAAACCGAGACUGAGAGUGAGCAACCAGCUGGAAGGUACUAUGCCAGUCCCCGCAGAAAAAUGUGCAACAGAGGAUUGAGCAUCA"}, "B4": {"name": "chr20:4701031:4701132:+|3pUTR|ENSG00000171867|msi1|total|mutant (ssRNA)", "RNA": "GGGAGUUCUACAGUCCGACGAUCCACCGUUUCUGUAAUUGGCUUUUGAAUCAAAGAACCGGGAGACAAUCUAAAAAAUAUCUCCGGUUGGAGAUGACAGAAAUAUGAUUGAUUUGAAGUGGAAAAAGAAAUUCUGUUAAUGUUCAACAGAGGAUUGAGCAUCA"}, "B5": {"name": "chr19:21059139:21059240:+|3pUTR|ENSG00000118620|unk|total|mutant (ssRNA)", "RNA": "GGGAGUUCUACAGUCCGACGAUCGUAAAAAUGAAAAUAUUUAAUCCAAAAUUAAGUCUAUGUAAAUAUCAGAGAAUUUACUGCCGAAAUAUAUAAGGCACUGAGACUUCAGAUAUUAUACUAAAUCAGAGUGCUGAGUACCGACAACAGAGGAUUGAGCAUCA"}, "B6": {"name": "chr17:42200006:42200107:-|3pUTR|ENSG00000173757|unk|total|mutant (ssRNA)", "RNA": "GGGAGUUCUACAGUCCGACGAUCAAGCUGCCGUUUGCCUUGGCUUGGUUUCAUACACUGAUUUAUUUUUCUAUGCCAGGCAGCCGAGUCUCUCUGCCUCUGAGGAGCAGGCUACCCGCAUCCCACUCAGCCCCUCCCUACCCCCAACAGAGGAUUGAGCAUCA"}, "B7": {"name": "chr20:3582170:3582271:+|CDS|ENSG00000088812|msi1|FALSE|bound_elsewhere (ssRNA)", "RNA": "GGGAGUUCUACAGUCCGACGAUCGGCCUUCGGAAGAUCAAUGUGUCCUACUGGUGCUGGGAAGAUAUGUCCCCAUUUACAAAUAGUUUACUACAGUGGAUGCCGUCUGAGCCCAGUGAUGCUGGAUUCUGUGGAAUUUUAUCACAACAGAGGAUUGAGCAUCA"}, "B8": {"name": "chr3:10101824:10101929:+|3pUTR|ENSG00000144554|unk|total|mutant (ssRNA)", "RNA": "GGGAGUUCUACAGUCCGACGAUCAAAAUCUCUGAGUCAUGAUUCUGGACUUUGGGAGCCCGUUUUGAAACUCUGAUUUAUUGCCGAACUCCGGCUUGUACCAAUUUUACAAAUAAAUUCUGUUCUAAGUUCUGCCUCAGUUGCCAACAGAGGAUUGAGCAUCA"}, "B9": {"name": "ENSG00000166086:stop:overlap|stop_codon|ENSG00000166086|stop_codon|NA|stop_codon (ssRNA)", "RNA": "GGGAGUUCUACAGUCCGACGAUCUCCUGCUGCUGCUUUUCAGGGAGUCAAGUCUAGUCUGCUUUCCAAGGCUGCAUUCUAAGUAGUGAAGCCUCAACUUCAUAUUUACCUAAAGCAGGACACCACACUCUUCCCCUGGCAGCCCAACAGAGGAUUGAGCAUCA"}, "B10": {"name": "chr1:173734013:173734119:+|CDS|ENSG00000076321|unk|FALSE|unique (ssRNA)", "RNA": "GGGAGUUCUACAGUCCGACGAUCCAUUGACGAGAGGGCUAUGGAAUUACUGAUUGACUUUGCGUAUACCUCCCAGAUAACAGUAGAAGAGGGCAAUGUUCAGACUCUUCUGCCAGCUGCUUGCCUCCUCCAGCUGGCAGAAAUCAACAGAGGAUUGAGCAUCA"}, "B11": {"name": "chr10:73251842:73251943:-|CDS|ENSG00000182180|msi1|FALSE|unique (ssRNA)", "RNA": "GGGAGUUCUACAGUCCGACGAUCUCGGCCGUUCUACCGCAUUGUGGCUGCUCACAACAAGUGUCCCAGGGAUGGCCGUUUCGUAGAGCAGCUGGGCUCCUAUGAUCCAUUGCCCAACAGUCAUGGAGAAAAACUCGUUGCCCUCAACAGAGGAUUGAGCAUCA"}, "B12": {"name": "chr7:44121865:44121972:-|CDS|ENSG00000106628|unk|FALSE|unique (ssRNA)", "RNA": "GGGAGUUCUACAGUCCGACGAUCGUGCCAGUGGCAACCUACACCAACUCCUCACAACCCUUCCGGCUAGGAGAGCGCAGCUUUAGCCGGCAGUAUGCCCACAUUUAUGCCACCCGCCUCAUCCAAAUGAGACCCUUCCUGGAGCAACAGAGGAUUGAGCAUCA"}, "B13": {"name": "chr6:31137533:31137950:-|three_prime_utr|ENSG00000204538|control|control|control (ssRNA)", "RNA": "GGGAGUUCUACAGUCCGACGAUCGCAUCUCCAGGCACCCACGCCCUCUCCACCCUCUGAUUCCCCGUGAAUUCUUCCCAAUUUAGCCUGUCUCCUUAAACCUCUUCCUCAUUCCCUCGGUUUUAUUCUGAACCCGUAAGGUGGCAACAGAGGAUUGAGCAUCA"}, "B14": {"name": "chr6:57184343:57184440:+|3pUTR|ENSG00000112208|msi1_unk|FALSE|overlapping (ssRNA)", "RNA": "GGGAGUUCUACAGUCCGACGAUCUCUUCAGUUUUGUGAAUAACAAAACUAGCAAUAUUUUAAUUAUCUAUCUAGAGAUUUUUUAGAUUGAAUUCUUGUCUUGUACUAGGAUCUAGCAUAUUUCACUAUUCUGUGGAUGAAUACCAACAGAGGAUUGAGCAUCA"}, "B15": {"name": "chr13:110149936:110150037:-|3pUTR|ENSG00000187498|msi1|FALSE|unique (ssRNA)", "RNA": "GGGAGUUCUACAGUCCGACGAUCUUCUUGUAUUAUAAUUAAUUUUCUACCCCCAGAGAUAAAUGUUUGUUUAUAUCACUGUCUAGCUGUUUCAAAAUUUAGGUCCCUUGGUCUGUACAAAUAAUAGCAAUGUAAAAAUGGUUUCAACAGAGGAUUGAGCAUCA"}, "B16": {"name": "chr9:76611375:76614569:-|three_prime_utr|ENSG00000106772|control|control|control (ssRNA)", "RNA": "GGGAGUUCUACAGUCCGACGAUCAUGUUACCUUUUUCCACUUUGCACUACCUGGUGCCAUUCUAAAUUUCUAAGGGGAAAAAUAGAAAGUUUGUUUACUCUUAAGAUAUUUUAUGAAAUUGUGUGUACUUUCCUAUUUUGCCACAACAGAGGAUUGAGCAUCA"}, "B17": {"name": "ENSG00000136451:be:win_2451|3pUTR|ENSG00000136451|bound_else_gene|NA|bound_elsewhere_windowed (ssRNA)", "RNA": "GGGAGUUCUACAGUCCGACGAUCUUUAAAUUGGAAGACGCUGGAGGCACUGGGAUGUGAUAUGCCCCUCUCUCUCCCAAUCAGAGCCUGUUGAUAUUACAACAGGGACAGAUGUGUUAGUUGCUCACUAGAGUUUAUGUCUUACAACAGAGGAUUGAGCAUCA"}, "B18": {"name": "chr12:89642165:89642281:-|CDS|ENSG00000070961|unk|FALSE|bound_elsewhere (ssRNA)", "RNA": "GGGAGUUCUACAGUCCGACGAUCGCCAAAAACCUUUCUUCAAUUAGUAUGGGAAGCAUUACAAGAUGUCACUUUAAUUAUAUUAGAAAUUGCAGCCAUAGUAUCAUUGGGCCUUUCUUUUUAUCAGCCUCCAGAAGGGGAUAACAACAGAGGAUUGAGCAUCA"}, "B19": {"name": "chr13:110149936:110150037:-|3pUTR|ENSG00000187498|msi1|total|mutant (ssRNA)", "RNA": "B15 RNA with U83C, A84C, U99C, A100C, U124C, A125C"}, "B20": {"name": "ENSG00000136451:be:win_2551|3pUTR|ENSG00000136451|bound_else_gene|NA|bound_elsewhere_windowed (ssRNA)", "RNA": "GGGAGUUCUACAGUCCGACGAUCUCACUAGAGUUUAUGUCUUAUAUUAAAUUGUAUACAGUUUUUAUUCUAACCACUAACUAGGUAGUGUAUGCCCCUUCAGAACAUGCAGAGUGUAUCUUUUUUUAAAUUUCUCCUUCCGUUCAACAGAGGAUUGAGCAUCA"}, "B21": {"name": "chr1:214663888:214664008:+|3pUTR|ENSG00000117724|msi1|total|mutant (ssRNA)", "RNA": "GGGAGUUCUACAGUCCGACGAUCAGGAGAAAACAAUUCCUCCGAAGUCUUAAAUAUAUUGUACUCUUCCGAUCUCCCAUGUGCCGGUAUUGAAAAAGUUUGGAAGCACUGAUCACCUGUCCGCAUUGCCAUUCCUCUACUGCACAACAGAGGAUUGAGCAUCA"}, "B22": {"name": "ENSG00000070961:be:win_251|CDS|ENSG00000070961|bound_else_gene|NA|bound_elsewhere_windowed (ssRNA)", "RNA": "GGGAGUUCUACAGUCCGACGAUCUGUUUGGAAAGAAUUUUAUACCUCCUAAAAAGCCAAAAACCUUUCUUCAAUUAGUAUGGGAAGCAUUACAAGAUGUCACUUUAAUUAUAUUAGAAAUUGCAGCCAUAGUAUCAUUGGGCCCAACAGAGGAUUGAGCAUCA"}, "B23": {"name": "ENSG00000136451:be:win_2501|3pUTR|ENSG00000136451|bound_else_gene|NA|bound_elsewhere_windowed (ssRNA)", "RNA": "GGGAGUUCUACAGUCCGACGAUCUCCCAAUCAGAGCCUGUUGAUAUUACAACAGGGACAGAUGUGUUAGUUGCUCACUAGAGUUUAUGUCUUAUAUUAAAUUGUAUACAGUUUUUAUUCUAACCACUAACUAGGUAGUGUAUGCAACAGAGGAUUGAGCAUCA"}, "B24": {"name": "chr1:214663888:214664008:+|3pUTR|ENSG00000117724|msi1|FALSE|bound_elsewhere (ssRNA)", "RNA": "B21 RNA with C41U, C42A, C68U, C69A, C83U, C84A, C120U, C121A"}, "B25": {"name": "ENSG00000070961:be:win_301|CDS|ENSG00000070961|bound_else_gene|NA|bound_elsewhere_windowed (ssRNA)", "RNA": "GGGAGUUCUACAGUCCGACGAUCUUAGUAUGGGAAGCAUUACAAGAUGUCACUUUAAUUAUAUUAGAAAUUGCAGCCAUAGUAUCAUUGGGCCUUUCUUUUUAUCAGCCUCCAGAAGGGGAUAAUGCACUUUGUGGAGAAGUUCAACAGAGGAUUGAGCAUCA"}},
  "note": "Numbering of substitutions follows the chain as printed. Over roughly 5,800 sequences, “enrichment r” has its median near 0.54; the highest 2% begin near 16. The entries come from a sample that favours the highest values as a whole.",
  "data": [
    {"biological_target": "MSI1 full-length (mouse, UniProt Q61474 1-362)", "sequence (Q61474 whole entry)": "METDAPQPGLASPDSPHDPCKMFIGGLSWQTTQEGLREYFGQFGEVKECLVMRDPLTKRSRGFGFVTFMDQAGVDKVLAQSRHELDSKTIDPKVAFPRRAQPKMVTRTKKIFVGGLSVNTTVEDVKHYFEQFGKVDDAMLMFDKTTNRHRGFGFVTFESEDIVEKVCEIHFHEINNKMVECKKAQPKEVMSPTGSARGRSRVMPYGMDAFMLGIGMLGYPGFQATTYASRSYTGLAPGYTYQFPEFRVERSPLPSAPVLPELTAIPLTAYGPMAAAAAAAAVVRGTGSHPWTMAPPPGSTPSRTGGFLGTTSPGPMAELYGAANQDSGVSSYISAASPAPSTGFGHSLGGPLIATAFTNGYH", "experiment": "nsRBNS (natural sequence RNA bind-n-seq); RBNS binding buffer (assumed for nsRBNS): 25 mM Tris pH 7.5, 150 mM KCl, 3 mM MgCl2, 0.01% Triton X-100, 500 ug/ml BSA, 20 U/ml SUPERase-In, 4 C; UNK is unkempt and MSI1 is Musashi-1; names of the RNAs are library labels; protein concentration not given here; high values mean tight binding", "units": {"binding signal": "enrichment R"}, "values": [
      {"binder": "B1", "binding signal": 0.829},
      {"binder": "B2", "binding signal": 0.39},
      {"binder": "B3", "binding signal": 0.411},
      {"binder": "B4", "binding signal": 0.277},
      {"binder": "B5", "binding signal": 4.16},
      {"binder": "B6", "binding signal": 0.705},
      {"binder": "B7", "binding signal": 0.86},
      {"binder": "B8", "binding signal": 0.338},
      {"binder": "B9", "binding signal": 0.461},
      {"binder": "B10", "binding signal": 1.23},
      {"binder": "B11", "binding signal": 0.318},
      {"binder": "B12", "binding signal": 0.629},
      {"binder": "B13", "binding signal": 0.944},
      {"binder": "B14", "binding signal": 4.43},
      {"binder": "B15", "binding signal": 30.3},
      {"binder": "B16", "binding signal": 1.45},
      {"binder": "B17", "binding signal": 1.47},
      {"binder": "B18", "binding signal": 9.09},
      {"binder": "B19", "binding signal": 3.28},
      {"binder": "B20", "binding signal": 10.4},
      {"binder": "B21", "binding signal": 0.406},
      {"binder": "B22", "binding signal": 17.2},
      {"binder": "B23", "binding signal": 25.2},
      {"binder": "B24", "binding signal": 16.4},
      {"binder": "B25", "binding signal": 9.77}
    ]}
  ]
}
